In PubChem BioAssay AID1159580 (chemical genetic matrix, 2015):
Hit rate of the full screen: of about 5,500 compounds, about 2,000 (36%) were called active. Not shown: some 18% with an inconclusive outcome. Rule as the data show it: active = normalized growth mostly below about 0.91 (no sharp cut-off); inconclusive = no clear call, values can overlap the other calls; inactive = mostly above about 0.92. Some of the results follow.

Experiment: chemical genetic growth profiling, strain panel (AID 1159580);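 also: tested at 20 µM; growth read once vehicle control cultures reached saturation at 30 °C; 1 = growth at the plate median or of vehicle wells; lower values mean less growth of the strain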
Conditions: growth OD

Measured: normalized growth

CC(=O)Nc1nnc(S(N)(=O)=O)s1
active: S. cerevisiae deletion strains, locus YKL190W, strain CNB1, active compounds read low 0.569 | S. cerevisiae deletion strains, locus YKR001C, strain vps1, active compounds read low 0.884 | S. cerevisiae deletion strains, locus YLR039C, strain RIC1, active compounds read low 0.423 | S. cerevisiae deletion strains, locus YLR058C, strain SHM2, active compounds read low 0.837 | S. cerevisiae deletion strains, locus YLR262C, strain YPT6, active compounds read low 0.321 | S. cerevisiae deletion strains, locus YLR330W, strain CHS5, active compounds read low 0.557 | S. cerevisiae deletion strains, locus YLR342W, strain FKS1 (second series), active compounds read low 0.496 | S. cerevisiae deletion strains, locus YLR418C, strain cdc73, active compounds read low 0.637 | S. cerevisiae deletion strains, locus YML016C, strain PPZ1, active compounds read low 0.412 | S. cerevisiae deletion strains, locus YMR263W, strain SAP30, active compounds read low 0.809 | S. cerevisiae deletion strains, locus YMR307W, strain GAS1, active compounds read low 0.439 | S. cerevisiae deletion strains, locus YNL067W, strain RPL9B, active compounds read low 0.755 | S. cerevisiae deletion strains, locus YNL233W, strain BNI4, active compounds read low 0.792 | S. cerevisiae deletion strains, locus YNL307C, strain MCK1, active compounds read low 0.846 | S. cerevisiae deletion strains, locus YNL322C, strain KRE1, active compounds read low 0.592 | S. cerevisiae deletion strains, locus YOL006C, strain TOP1, active compounds read low 0.141 | S. cerevisiae deletion strains, locus YOR061W, strain CKA2, active compounds read low 0.702 | S. cerevisiae deletion strains, locus YOR069W, strain VPS5, active compounds read low 0.826 | S. cerevisiae deletion strains, locus YPL241C, strain CIN2, active compounds read low 0.645 | S. cerevisiae deletion strains, strain wtn01, active compounds read low 0.874 | S. cerevisiae strains, strain wild type, active compounds read low 0.533
inactive: S. cerevisiae deletion strains, locus YKL009W, strain mrt4, active compounds read low 1.03 | S. cerevisiae deletion strains, locus YKL068W, active compounds read low 1 | S. cerevisiae deletion strains, locus YKL085W, strain MDH1 (second series), active compounds read low 1.01 | S. cerevisiae deletion strains, locus YKL085W, strain MDH1, active compounds read low 1.01 | S. cerevisiae deletion strains, locus YKL160W, strain elf1, active compounds read low 1 | S. cerevisiae deletion strains, locus YKR026C, strain gcn3, active compounds read low 1 | S. cerevisiae deletion strains, locus YKR091W, strain srl3, active compounds read low 1.01 | S. cerevisiae deletion strains, locus YLL001W, strain dnm1, active compounds read low 1.01 | S. cerevisiae deletion strains, locus YLL026W, active compounds read low 1.01 | S. cerevisiae deletion strains, locus YLL041C, strain sdh2, active compounds read low 1.01 | S. cerevisiae deletion strains, locus YLR027C, strain aat2, active compounds read low 1.01 | S. cerevisiae deletion strains, locus YLR102C, strain apc9, active compounds read low 0.99 | S. cerevisiae deletion strains, locus YLR113W, strain HOG1, active compounds read low 0.982 | S. cerevisiae deletion strains, locus YLR221C, strain rsa3, active compounds read low 0.986 | S. cerevisiae deletion strains, locus YLR258W, strain gsy2, active compounds read low 1.01 | S. cerevisiae deletion strains, locus YLR262C, strain YPT6 (second series), active compounds read low 1.04 | S. cerevisiae deletion strains, locus YLR268W, strain sec22, active compounds read low 0.895 | S. cerevisiae deletion strains, locus YLR320W, strain mms22, active compounds read low 0.99 | S. cerevisiae deletion strains, locus YLR342W, strain FKS1, active compounds read low 1.02 | S. cerevisiae deletion strains, locus YLR357W, strain rsc2, active compounds read low 1 | S. cerevisiae deletion strains, locus YLR370C, strain arc18, active compounds read low 0.996 | S. cerevisiae deletion strains, locus YLR371W, strain rom2, active compounds read low 0.945 | S. cerevisiae deletion strains, locus YLR384C, strain iki3, active compounds read low 1 | S. cerevisiae deletion strains, locus YML032C, strain rad52, active compounds read low 1.01 | S. cerevisiae deletion strains, locus YML120C, strain ndi1, active compounds read low 1.02 | S. cerevisiae deletion strains, locus YML124C, strain tub3, active compounds read low 1.01 | S. cerevisiae deletion strains, locus YMR058W, strain fet3, active compounds read low 1.02 | S. cerevisiae deletion strains, locus YMR078C, strain ctf18, active compounds read low 0.994 | S. cerevisiae deletion strains, locus YMR125W, strain sto1, active compounds read low 0.989 | S. cerevisiae deletion strains, locus YMR129W, active compounds read low 1.02 | S. cerevisiae deletion strains, locus YMR205C, strain PFK2, active compounds read low 1.01 | S. cerevisiae deletion strains, locus YMR223W, strain ubp8, active compounds read low 0.904 | S. cerevisiae deletion strains, locus YMR231W, strain pep5, active compounds read low 0.993 | S. cerevisiae deletion strains, locus YNL071W, strain lat1, active compounds read low 1.01 | S. cerevisiae deletion strains, locus YNL128W, strain TEP1, active compounds read low 1 | S. cerevisiae deletion strains, locus YNL175C, strain NOP13, active compounds read low 1.03 | S. cerevisiae deletion strains, locus YNL183C, strain NPR1, active compounds read low 0.959 | S. cerevisiae deletion strains, locus YNL197C, strain WHI3, active compounds read low 1 | S. cerevisiae deletion strains, locus YNL209W, strain ssb2, active compounds read low 1.01 | S. cerevisiae deletion strains, locus YNL224C, strain SQS1, active compounds read low 0.996 | S. cerevisiae deletion strains, locus YNL248C, strain rpa49, active compounds read low 0.971 | S. cerevisiae deletion strains, locus YNL250W, strain rad50, active compounds read low 1.01 | S. cerevisiae deletion strains, locus YNL271C, strain bni1, active compounds read low 1.01 | S. cerevisiae deletion strains, locus YNL298W, strain CLA4, active compounds read low 1 | S. cerevisiae deletion strains, locus YNL322C, strain KRE1 (second series), active compounds read low 1.01 | S. cerevisiae deletion strains, locus YNR049C, strain mso1, active compounds read low 1.02 | S. cerevisiae deletion strains, locus YNR052C, strain pop2, active compounds read low 0.995 | S. cerevisiae deletion strains, locus YOL012C, strain htz1 0.275 | S. cerevisiae deletion strains, locus YOL147C, strain pex11, active compounds read low 1.01 | S. cerevisiae deletion strains, locus YOR001W, strain rrp6, active compounds read low 1.02 | S. cerevisiae deletion strains, locus YOR070C, strain gyp1, active compounds read low 1 | S. cerevisiae deletion strains, locus YOR080W, strain dia2, active compounds read low 1.01 | S. cerevisiae deletion strains, locus YOR083W, strain WHI5 (second series), active compounds read low 1.02 | S. cerevisiae deletion strains, locus YOR083W, strain WHI5, active compounds read low 0.993 | S. cerevisiae deletion strains, locus YOR106W, strain vam3, active compounds read low 1.02 | S. cerevisiae deletion strains, locus YOR136W, strain idh2, active compounds read low 0.979 | S. cerevisiae deletion strains, locus YOR144C, strain elg1, active compounds read low 1.01 | S. cerevisiae deletion strains, locus YOR184W, strain ser1, active compounds read low 0.885 | S. cerevisiae deletion strains, locus YOR231W, strain MKK1, active compounds read low 0.987 | S. cerevisiae deletion strains, locus YOR265W, strain rbl2, active compounds read low 1.01 | S. cerevisiae deletion strains, locus YOR270C, strain vph1, active compounds read low 1 | S. cerevisiae deletion strains, locus YOR290C, strain snf2, active compounds read low 1 | S. cerevisiae deletion strains, locus YOR316C, strain cot1, active compounds read low 0.982 | S. cerevisiae deletion strains, locus YPL051W, strain arl3, active compounds read low 1 | S. cerevisiae deletion strains, locus YPL078C, strain atp4, active compounds read low 1.02 | S. cerevisiae deletion strains, locus YPL106C, strain sse1, active compounds read low 0.998 | S. cerevisiae deletion strains, locus YPL240C, strain hsp82, active compounds read low 1 | S. cerevisiae deletion strains, locus YPL256C, strain CLN2, active compounds read low 0.992 | S. cerevisiae deletion strains, locus YPR119W, strain clb2, active compounds read low 1.01 | S. cerevisiae deletion strains, locus YPR141C, strain kar3, active compounds read low 1.01 | S. cerevisiae deletion strains, locus YPR163C, strain tif3, active compounds read low 0.987 | S. cerevisiae deletion strains, locus YPR167C, strain met16, active compounds read low 0.964
